# C diff HTS: blocks growth of Clostridium difficile; Clostridium difficile clinical isolate growth, OD600, 24 h; stronger effect = lower value; growth activity, negative = inhibition, % at 16 µg/mL (by protocol); 86,000 tested, 0.25% active;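 active = mean growth activity at or below -80% and every replicate also at or below -80%; inconclusive = mean at or below -80% but some replicate above -80%; inactive = mean growth activity above -80%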;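 also: 0% = DMSO wells and -100% = levofloxacin 16 µg/mL wells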
# Pf Dd2 growth: inhibitors of Plasmodium falciparum Dd2 growth | activity change, % at 10 µM | 94,000 tested, 2.3% active | P. falciparum Dd2 growth, SYBR Green, 72 h; stronger effect = lower value; in the data active = activity change below about -80%; inconclusive = no clear call, values can overlap the other calls
# Starred values were filed as active, the others as inactive; ? = inconclusive; nt = not tested or not shown. A selection: hits, their analogues and other compounds. The true share with any hit is near 2.4%.
SMILES,C diff HTS,Pf Dd2 growth
C[C@@H]1CCCCO[C@@H](CN(C)S(=O)(=O)c2ccc(Cl)cc2)[C@@H](C)CN([C@H](C)CO)C(=O)c2cc(NC(=O)CCCCCC(=O)Nc3ccccc3N)ccc2O1,nt,-78
COc1ccc(S(=O)(=O)Nc2ccc3c(c2)C(=O)N([C@H](C)CO)C[C@@H](C)[C@@H](CN(C)S(=O)(=O)c2ccccc2)O3)cc1,-11,-24
O=C(Nc1ccc(Cl)cc1)N[C@H]1CC[C@@H](CCn2cc(Cc3ccccc3)nn2)O[C@@H]1CO,-4,23
N#C[C@@H]1[C@H](c2ccc(C#CC3CCCC3)cc2)[C@H](CO)N1S(=O)(=O)c1ccccc1,-2,-52
COc1ccc(NC(=O)N(C)C[C@H]2Oc3ccc(NS(=O)(=O)c4cn(C)cn4)cc3CC(=O)N([C@H](C)CO)C[C@@H]2C)cc1,-6,8
COc1cccc(CN2CC3(CCN(Cc4ccccn4)CC3)c3c([nH]c4cc(OC)ccc34)[C@H]2CO)c1,5,-84*
C[C@@H]1CN([C@@H](C)CO)C(=O)c2cc(NC(=O)NC3CCCCC3)ccc2O[C@@H](C)CCCCO[C@@H]1CN(C)C(=O)CCCN(C)C,-3,17
C[C@H](CO)N1C[C@H](C)[C@H](CN(C)C(=O)Nc2ccccc2)Oc2ncc(C#CC3CC3)cc2C1=O,nt,-6
COc1cccc(C#Cc2ccc([C@@H]3[C@@H](C#N)N(C(=O)C4CCC4)[C@H]3CO)cc2)c1,15,-50
CCC(=O)Nc1ccc2c(c1)OC[C@H](C)N(Cc1nccs1)C[C@H](C)[C@H](OC)CN(C)C2=O,2,-60
CNC(=O)C[C@H]1CC[C@@H]2[C@H](COC[C@H](O)CN2C(=O)Nc2ccc(Cl)c(Cl)c2)O1,-7,-12
COCC(=O)Nc1ccc2c(c1)[C@@H]1C[C@@H](CC(=O)OC)O[C@H](CO)[C@@H]1O2,1,17
CC(C)(C)[S@@](=O)N1Cc2cc(C(=O)NC3CCC3)nc(-c3cccc(Br)c3)c2[C@H]1CCO,6,-77
Cc1ccc(S(=O)(=O)N(C)C[C@H]2OCCCC[C@H](C)Oc3ccc(NC(=O)Nc4ccc5c(c4)OCO5)cc3C(=O)N([C@@H](C)CO)C[C@H]2C)cc1,nt,-82*
COCC(=O)N1CC2(C1)CN(S(C)(=O)=O)[C@@H](CO)c1[nH]c3cc(OC)ccc3c12,-4,56
Cc1ccccc1S(=O)(=O)N1[C@H](C#N)[C@H](c2ccc(C#CC3CCCCC3)cc2)[C@@H]1CO,-5,-44
C[C@@H]1CCCCO[C@@H](CN(C)C(=O)Nc2cccc3ccccc23)[C@H](C)CN([C@H](C)CO)C(=O)c2cc(NC(=O)Nc3ccccc3)ccc2O1,3,-47
O=C(C[C@H]1C=C[C@@H](NC(=O)CC2CC2)[C@@H](CO)O1)NCC(F)(F)F,6,-15
O=C(c1cccnc1)N1CC2(C1)[C@@H](c1ccccc1)[C@@H](CO)N2CC1CC1,4,2
CO[C@H]1CN(C)C(=O)c2ccc(NC(=O)C3CCC3)cc2OC[C@H](C)N(C(=O)CN(C)C)C[C@@H]1C,-4,14
C[C@@H]1CN([C@@H](C)CO)C(=O)c2cc(NC(=O)Cc3ccccc3)ccc2O[C@@H](C)CCCCO[C@@H]1CN(C)S(=O)(=O)c1ccc(F)cc1,2,-87*
C[C@@H]1CN([C@@H](C)CO)C(=O)c2cccc(NC(=O)C3CCCCC3)c2O[C@H]1CN(C)Cc1ccc(C(F)(F)F)cc1,9,-83*
C[C@@H]1CCCCO[C@@H](CN(C)C(=O)Nc2ccc3c(c2)OCO3)[C@H](C)CN([C@H](C)CO)C(=O)c2cc(NS(=O)(=O)c3ccc(F)cc3)ccc2O1,nt,-10
Cc1ccc(S(=O)(=O)N(C)C[C@@H]2OCCCC[C@H](C)Oc3ccc(NC(=O)NC4CCCCC4)cc3C(=O)N([C@H](C)CO)C[C@H]2C)cc1,-1,-85*
Cc1cccc(S(=O)(=O)N2C[C@@H]3[C@H](c4ccccc42)[C@H](CO)N3C(=O)CC2CC2)c1,-4,15
SMILES,C diff HTS,Pf Dd2 growth
C[C@@H]1CCCCO[C@@H](CN(C)S(=O)(=O)c2ccc(F)cc2)[C@H](C)CN([C@H](C)CO)C(=O)c2cc(NC(=O)Cc3ccccc3)ccc2O1,2,-77
Cc1ccc(S(=O)(=O)Nc2cccc3c2O[C@H](CN(C)Cc2ccc(C(=O)Nc4ccccc4N)cc2)[C@@H](C)CN([C@H](C)CO)C3=O)cc1,8,-72
C[C@H](C(=O)N(C)C[C@@H]1OCc2ccccc2-c2c(n(C)c3ccccc23)C(=O)N([C@@H](C)CO)C[C@@H]1C)c1ccccc1,-6,-83*
COc1ccc2c3c(n(C)c2c1)[C@@H](CO)N(Cc1ccccc1OC)CC31CCN(C(=O)C2CC2)CC1,6,-83*
COc1ccccc1C#Cc1ccc2c(c1)[C@@H]1NCC[C@@H]1[C@H](CO)N2,0,-90*
C[C@@H]1CN([C@H](C)CO)C(=O)c2cccc(NC(=O)CCCCCC(=O)Nc3ccccc3N)c2O[C@@H]1CN(C)Cc1ccc(Oc2ccccc2)cc1,-3,-91*
C[C@H]1CCCCO[C@H](CN(C)CC2CCCCC2)[C@@H](C)CN([C@@H](C)CO)C(=O)c2cc(NC(=O)Nc3ccc(F)cc3)ccc2O1,5,-83*
COc1ccc2c3c(n(C)c2c1)[C@H](CO)NCC31CCN(Cc2ccc(Cl)cc2)CC1,10,-91*
O=C(C[C@@H]1CC[C@@H]2[C@H](COC[C@@H](O)CN2C(=O)Nc2ccc(Cl)c(Cl)c2)O1)NC1CCC1,-98*,nt
CN(C)Cc1cn(CC[C@@H]2CC[C@H](NS(=O)(=O)c3ccccc3)[C@H](CO)O2)nn1,-2,nt
COc1ccc2c3c(n(C)c2c1)[C@H](CO)N(C(=O)C1CCC1)CC31CCN(C(=O)Nc2cccc(F)c2)CC1,17,-64
C[C@@H]1CN([C@H](C)CO)C(=O)c2cc(N(C)C)ccc2O[C@@H](C)CCCCO[C@H]1CN(C)S(=O)(=O)c1ccc(Cl)cc1,-4,-84*
C[C@H]1CN([C@@H](C)CO)C(=O)c2cccc(NC(=O)c3nc4ccccc4s3)c2O[C@H]1CN(C)C(=O)Nc1cccc2ccccc12,nt,-27
C[C@@H]1CCCCO[C@H](CN(C)Cc2ccccc2)[C@@H](C)CN([C@H](C)CO)C(=O)c2cc(NC(=O)Nc3ccc(F)cc3)ccc2O1,0,26
CO[C@@H]1CN(C)C(=O)c2ccc(NC(=O)c3cc(C)on3)cc2OC[C@H](C)NC[C@@H]1C,nt,-5
CCCN(C)C[C@H]1OCCCC[C@@H](C)Oc2ccc(NS(=O)(=O)c3c(C)noc3C)cc2C(=O)N([C@@H](C)CO)C[C@H]1C,-2,-85*
COc1cccc(-c2ccc(C3[C@@H]4CN(Cc5ccccn5)C[C@H]3N4)cc2)c1 (stereo not given in full),13,-69
